# A number with no mark means an inactive call. Inconclusive results are not listed. Active and inactive are the calls of the source. Unless noted, the call rests on the fitted dose curve; in most records, active means well fitted curve in the direction sought with a large enough effect; inconclusive means small, poorly fitted or top-dose-only effect, or another doubt; inactive means no such curve, though single readings can be large; an effect the other way counts as inactive or inconclusive.
# Molecular target: T1, Tyrosine-protein phosphatase non-receptor type substrate 1 (Homo sapiens) + Leukocyte surface antigen CD47 (Homo sapiens) (UniProt P78324+Q08722)
# Test: CD47-SIRPalpha protein protein interaction - HTRF assay qHTS validation (AID 1347058; active means well fitted curve in the direction sought with a large enough effect in the signal ratio, not every such curve was filed as active; the % refers to the signal ratio; further: 0% is about no effect)
# Conditions: TR-FRET HTRF CD47-His / biotin-SIRPalpha binding, ratio 665/615; series mostly up to 38.3 µM; activity change, negative = inhibition: at the top concentration
# Procedure, shortened: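 Soluble extracellular domains (6His-CD47, Avi-tag-biotinylated SIRPalpha) in PBS pH 7.4 with 0.05% IGEPAL CA-630. Compounds were preincubated 30 min at RT with CD47 and anti-His-Eu, then SIRPalpha and SAV-XL665 were added. TR-FRET 665/615 ratio.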
# T1 sequence (P78324 whole entry, looked up): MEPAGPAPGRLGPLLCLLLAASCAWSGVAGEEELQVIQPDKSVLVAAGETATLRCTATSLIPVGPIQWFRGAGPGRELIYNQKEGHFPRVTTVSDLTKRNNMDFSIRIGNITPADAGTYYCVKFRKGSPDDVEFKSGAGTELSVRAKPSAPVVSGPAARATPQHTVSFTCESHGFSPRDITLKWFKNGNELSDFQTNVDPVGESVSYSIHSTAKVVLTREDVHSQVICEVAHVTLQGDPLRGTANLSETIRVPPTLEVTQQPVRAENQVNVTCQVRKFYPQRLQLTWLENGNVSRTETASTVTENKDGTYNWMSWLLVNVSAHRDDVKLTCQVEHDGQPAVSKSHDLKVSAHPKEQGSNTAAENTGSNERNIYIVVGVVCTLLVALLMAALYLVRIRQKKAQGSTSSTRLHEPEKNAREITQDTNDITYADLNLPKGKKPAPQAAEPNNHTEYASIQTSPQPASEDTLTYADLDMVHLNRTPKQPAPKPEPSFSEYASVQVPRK
# T1 sequence (Q08722 whole entry, looked up): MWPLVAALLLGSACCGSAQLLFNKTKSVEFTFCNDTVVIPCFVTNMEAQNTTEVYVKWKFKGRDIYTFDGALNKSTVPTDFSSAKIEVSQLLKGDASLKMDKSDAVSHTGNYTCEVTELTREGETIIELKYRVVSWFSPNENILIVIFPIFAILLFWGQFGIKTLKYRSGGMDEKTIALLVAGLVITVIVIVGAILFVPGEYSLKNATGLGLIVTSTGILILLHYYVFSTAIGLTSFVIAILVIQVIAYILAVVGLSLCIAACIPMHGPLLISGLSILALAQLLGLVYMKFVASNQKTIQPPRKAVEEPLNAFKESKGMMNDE
row,Compound,"activity change, negative = inhibition"
1,CC(=O)[C@H]1CC[C@H]2[C@@H]3CC[C@H]4C[C@H](O)CC[C@]4(C)[C@H]3C(=O)C[C@]12C,0.619%
2,C[C@@H]1O[C@@H](O[C@H]2C[C@@H](O)[C@]3(CO)[C@H]4[C@H](O)C[C@]5(C)[C@@H](C6=CC(=O)OC6)CC[C@]5(O)[C@@H]4CC[C@]3(O)C2)[C@H](O)[C@H](O)[C@H]1O,-3.44%
3,O=c1[nH]c2ccccc2n1CCCN1CCC(n2c(=O)[nH]c3cc(Cl)ccc32)CC1,4.06%
4,O=c1[nH]c2ccccc2n1C1CCN(CCCC(c2ccc(F)cc2)c2ccc(F)cc2)CC1,-2.99%
5,O=C1NCN(c2ccccc2)C12CCN(CC1COc3ccccc3O1)CC2 (centres undefined),-3.04%

# Molecular target: T1, Tyrosine-protein phosphatase non-receptor type substrate 1 (Homo sapiens) + Leukocyte surface antigen CD47 (Homo sapiens)
# Test: CD47-SIRPalpha protein protein interaction - Alpha assay qHTS validation (AID 1347059);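 further: bead proximity luminescence from CD47 binding SIRPalpha after compound preincubation with SIRPalpha; on the % scale 0 is the no-effect control and ±100 the full control effect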
# Conditions: AlphaScreen CD47-His/biotin-SIRPalpha binding, LOPAC; series mostly up to 38.3 µM; activity change, negative = inhibition: at the top concentration
# Procedure, shortened: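 AlphaScreen signal between CD47-His (12.5 nM) and biotin-SIRPalpha (25 nM) soluble extracellular domains, bead-captured via Ni-NTA and streptavidin. Compounds, in 7-point titrations, met SIRPalpha 30 min before CD47; PBS pH 7.4 with 0.05% IGEPAL.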
row,Compound,"activity change, negative = inhibition"
1,CC(=O)[C@H]1CC[C@H]2[C@@H]3CC[C@H]4C[C@H](O)CC[C@]4(C)[C@H]3C(=O)C[C@]12C,0.619%
2,C[C@@H]1O[C@@H](O[C@H]2C[C@@H](O)[C@]3(CO)[C@H]4[C@H](O)C[C@]5(C)[C@@H](C6=CC(=O)OC6)CC[C@]5(O)[C@@H]4CC[C@]3(O)C2)[C@H](O)[C@H](O)[C@H]1O,2.39%
3,O=c1[nH]c2ccccc2n1CCCN1CCC(n2c(=O)[nH]c3cc(Cl)ccc32)CC1,-2.2%
4,O=c1[nH]c2ccccc2n1C1CCN(CCCC(c2ccc(F)cc2)c2ccc(F)cc2)CC1,-26.5%
5,O=C1NCN(c2ccccc2)C12CCN(CC1COc3ccccc3O1)CC2 (centres undefined),-4.22%

# Molecular target: Parathyroid hormone/parathyroid hormone-related peptide receptor (Homo sapiens) (UniProt Q03431)
# Test: qHTS for PTHR1 Agonists: Optimization Screen against the NCGC LOPAC library (AID 1347079);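 further: GloSensor cAMP luminescence in HEK-293 GP2 cells expressing human PTHR1 with IBMX; 0% is about no effect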
# Conditions: HEK293 GP2 PTHR1 GloSensor cAMP luminescence, 1 h; series mostly up to 57.1 µM; activation: at the top concentration
# Procedure, shortened: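 Signal increase flags agonism. GP2 cells, derived from HEK-293, express human PTHR1 and a GloSensor cAMP construct.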
# Chain of Parathyroid hormone/parathyroid hormone-related peptide receptor (Homo sapiens) (Q03431 whole entry, looked up): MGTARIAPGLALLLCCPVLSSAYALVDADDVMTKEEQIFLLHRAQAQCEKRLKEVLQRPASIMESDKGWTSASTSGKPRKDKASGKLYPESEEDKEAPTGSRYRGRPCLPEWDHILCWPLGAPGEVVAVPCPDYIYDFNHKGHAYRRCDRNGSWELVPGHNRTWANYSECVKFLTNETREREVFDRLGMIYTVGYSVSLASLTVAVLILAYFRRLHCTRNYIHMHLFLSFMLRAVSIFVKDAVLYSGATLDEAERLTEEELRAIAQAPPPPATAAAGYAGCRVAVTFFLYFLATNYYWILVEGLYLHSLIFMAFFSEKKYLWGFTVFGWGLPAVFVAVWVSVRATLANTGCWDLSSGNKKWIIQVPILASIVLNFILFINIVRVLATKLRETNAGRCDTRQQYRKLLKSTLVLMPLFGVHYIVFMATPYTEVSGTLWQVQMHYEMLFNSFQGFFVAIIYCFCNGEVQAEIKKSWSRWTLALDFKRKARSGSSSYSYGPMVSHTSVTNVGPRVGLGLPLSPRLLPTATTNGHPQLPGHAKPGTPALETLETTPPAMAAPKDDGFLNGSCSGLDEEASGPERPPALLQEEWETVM
row,Compound,activation
1,CN1C[C@H](CNC(=O)OCc2ccccc2)C[C@@H]2c3cccc4c3c(cn4C)C[C@H]21,36.3%
2,CC(=O)[C@H]1CC[C@H]2[C@@H]3CC[C@H]4C[C@H](O)CC[C@]4(C)[C@H]3C(=O)C[C@]12C,-10%
3,C[C@@H]1O[C@@H](O[C@H]2C[C@@H](O)[C@]3(CO)[C@H]4[C@H](O)C[C@]5(C)[C@@H](C6=CC(=O)OC6)CC[C@]5(O)[C@@H]4CC[C@]3(O)C2)[C@H](O)[C@H](O)[C@H]1O,-32.9%
4,O=c1[nH]c2ccccc2n1CCCN1CCC(n2c(=O)[nH]c3cc(Cl)ccc32)CC1,5.97%
5,O=c1[nH]c2ccccc2n1C1CCN(CCCC(c2ccc(F)cc2)c2ccc(F)cc2)CC1,13.2%
6,CC[C@@H](CO)NC(=O)[C@@H]1C=C2c3cccc4[nH]cc(c34)C[C@H]2N(C)C1,-26.9%
7,O=C1NCN(c2ccccc2)C12CCN(CC1COc3ccccc3O1)CC2 (centres undefined),-8.77%

# Tested on: not listed separately
# Test: qHTS for Inhibitors of the Functional Ribonucleoprotein Complex (vRNP) of Lassa (LASV) Arenavirus: LASV Primary Screen - GLuc reporter signal (AID 1347082; calls by dose curve; tested in HEK293 reporter line; further: on the % scale 0 is the no-effect control and ±100 the full control effect; nearly all actives have a fitted effect of over 60% in size)
# Conditions: LASV minigenome vRNP, Gaussia luciferase reporter; series mostly up to 57.5 µM; activity change, negative = inhibition: at the top concentration
Compound,"activity change, negative = inhibition",Potency
CN(C)c1ccc(O)c2c1C[C@H]1C[C@H]3[C@H](N(C)C)C(=O)C(C(N)=O)=C(O)[C@@]3(O)C(=O)C1=C2O,-1.58%,
Clc1ccc(COC(Cn2ccnc2)c2ccc(Cl)cc2Cl)cc1 (centres undefined),,inactive
CC(C)=CC1C(C(=O)OCc2cccc(Oc3ccccc3)c2)C1(C)C (centres undefined),5.83%,
CN1C[C@H](CNC(=O)OCc2ccccc2)C[C@@H]2c3cccc4c3c(cn4C)C[C@H]21,,inactive
CC(=O)[C@H]1CC[C@H]2[C@@H]3CC[C@H]4C[C@H](O)CC[C@]4(C)[C@H]3C(=O)C[C@]12C,,inactive
Clc1ccc(CCC(Cn2ccnc2)Sc2c(Cl)cccc2Cl)cc1 (centres undefined),,inactive
Cc1ccc(-c2nc3ccc(C)cn3c2CC(=O)N(C)C)cc1,-0.865%,
CNCCC(Oc1ccc(C(F)(F)F)cc1)c1ccccc1 (centres undefined),,inactive
CCn1cc(C(=O)O)c(=O)c2cc(F)c(N3CCNCC3)cc21,,inactive
CCN(CC)C(=O)N[C@@H]1C=C2c3cccc4[nH]cc(c34)C[C@@H]2N(C)C1,-51.7%,
COC1(CS(=O)c2ccccc2)CCN(CCc2c[nH]c3ccc(F)cc23)CC1 (centres undefined),-1.23%,
C=C1CC[C@@]2(O)[C@H]3Cc4ccc(O)c5c4[C@@]2(CCN3CC2CC2)[C@H]1O5,4.46%,
CC(C)(C)NCC(O)c1cc(Cl)c(N)c(Cl)c1 (centres undefined),0.607%,
CCCN(CCc1cccs1)[C@H]1CCc2c(O)cccc2C1,1.35%,
C=C1C[C@@H]2[C@H](CC[C@]3(C)C(=O)CC[C@@H]23)[C@@]2(C)C=CC(=O)C=C12,-3.9%,
O=c1[nH]c2ccccc2n1CCCN1CCC(n2c(=O)[nH]c3cc(Cl)ccc32)CC1,,inactive

Compound,"activity change, negative = inhibition",Potency
CN1C(=S)CN=C(c2ccccc2)c2cc(Cl)ccc21,-2.81%,
C[C@]12CC[C@H]3[C@@H](CCC4=CC(=O)CC[C@@H]43)[C@@H]1CC[C@@H]2OC(=O)CCc1ccccc1,-9.08%,
CC1OC(C)OC(C)O1 (centres undefined),-1.01%,
N[C@@H](Cc1ccc(Oc2cc(I)c(O)c(I)c2)c(I)c1)C(=O)O,-16.5%,
Cc1cnc(C(=O)NCCc2ccc(S(=O)(=O)NC(=O)NC3CCCCC3)cc2)cn1,,inactive
O=c1oc2ccccc2c(O)c1C(CC(O)c1ccc(-c2ccc(Br)cc2)cc1)c1ccccc1 (centres undefined),3.44%,
Oc1cc(Cl)ccc1Oc1ccc(Cl)cc1Cl,,inactive
CC[C@@H](CO)NC(=O)[C@@H]1C=C2c3cccc4[nH]cc(c34)C[C@H]2N(C)C1,,inactive
O=C1NCN(c2ccccc2)C12CCN(CC1COc3ccccc3O1)CC2 (centres undefined),,inactive
Oc1ccccc1-c1ccccc1,2.8%,
CCOP(=S)(OCC)Oc1cc(C)nc(C(C)C)n1,-0.215%,
COC[C@@H](NC(C)=O)C(=O)NCc1ccccc1,68.5%,
OCCOc1ccccc1,,inactive
NP(N)(=O)NC(=O)c1ccc(F)cc1,0.471%,
CCC(COC(=O)c1cc(OC)c(OC)c(OC)c1)(c1ccccc1)N(C)C (centres undefined),-16.6%,
CNC(=O)c1ccc(N2C(=S)N(c3ccc(C#N)c(C(F)(F)F)c3)C(=O)C23CCC3)cc1F,5.99%,

# — PubChem BioAssay (NCATS)
